High-throughput results (PubChem)
An excerpt weighted towards active compounds, which were near 8.7% of everything screened.
AMA1 RON2 block = qHTS for Inhibitors of AMA1-RON; Towards Development of Antimalarial Drug Lead: Primary Screen; Plasmodium falciparum AMA1 (3D7) - RON2 peptide interaction; AlphaScreen AMA1-biotinylated RON2 peptide binding; Potency, µM (series often up to 58.2 µM), for inactives: top-dose activity change, negative = inhibition, most hits filed as inhibitors; hit rate 0.2% among 360,000; AID 720542, 2013;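 further: 0% = vehicle wells and -100% = peptide control; nearly all actives have a fitted effect of over 45% in size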
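AMA1 (3D7) with his tag at 25 nM final met compounds first, then biotinylated RON2 peptide at 25 nM; detection used donor plus acceptor beads, 10 µg/mL apiece, read by AlphaScreen after 30 min at room temperature.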
VACV Venus inh = qHTS for Stage-Specific Inhibitors of Vaccinia Orthopoxvirus: Venus Reporter Primary qHTS; Vaccinia virus Venus reporter expression, fluorescence; Potency, µM (top dose mostly 36.5 µM), for the others: top-dose activity change, negative = inhibition, hits mostly inhibitors; hit rate 0.46% among 330,000; AID 720580, 2013; calls by dose curve; tested in A549 cells; further: nearly all actives have a fitted effect of over 30% in size
Pf growth 48h = Primary qHTS for delayed death inhibitors of the malarial parasite plastid, 48 hour incubation. Potency, µM (series often up to 28.7 µM), for inactives: at the top dose activity change, negative = inhibition, actives largely listed as inhibitors. AID 504832, 2011. P. falciparum luciferase growth in erythrocytes, 48 h. hit rate 5.9% among 310,000
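Luminescence readout; reporter = integrated firefly luciferase in P. falciparum. RBC culture at 2% hematocrit, 0.1% parasitemia final, 37 C/5% CO2; decreased signal taken as growth inhibition.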
Pf growth 96h = Primary qHTS for delayed death inhibitors of the malarial parasite plastid, 96 hour incubation; P. falciparum luciferase reporter growth, 96 h; Potency, µM (titrated, usually from 28.7 µM), for the others: top-dose activity change, negative = inhibition, actives largely listed as inhibitors; hit rate 6.9% among 320,000; AID 504834, 2011
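Infected RBCs, 2% Hct / 0.05% parasitemia final; luciferase-reporter P. falciparum; cpd 96 h, 37 C, 5% CO2; luciferase detection reagent; luminescence.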
Vaccinia mCherry = qHTS for Stage-Specific Inhibitors of Vaccinia Orthopoxvirus: mCherry Reporter Primary qHTS | Vaccinia virus mCherry reporter infection, fluorescence | Potency, µM (doses to about 36.5 µM), for inactives: top-dose activity change, negative = inhibition, most hits filed as inhibitors | hit rate 0.63% among 310,000; calls by dose curve; tested in A549 cells; further: nearly all actives have a fitted effect of over 35% in size
* marks the source's active call; other numbers are inactive results; i = inactive; u = inconclusive; x = no result shown; [ ] = dose if it differs, or a comment. Unless noted, the call rests on the fitted dose curve; in most records, active means well fitted curve in the direction sought with a large enough effect; inconclusive means small, poorly fitted or top-dose-only effect, or another doubt; inactive means no such curve, though single readings can be large; an effect the other way counts as inactive or inconclusive. Unless noted, on the % scale 0 is the no-effect control and ±100 the full control effect; potency means the concentration at half of the fitted maximal effect.

SMILES	AMA1 RON2 block	VACV Venus inh	Pf growth 48h	Pf growth 96h	Vaccinia mCherry
CCN(CC)C(=O)c1sc2nc(-c3cccs3)cc(-c3cccs3)c2c1N	39%	x	4.1µM*	u	x
C/C(=N\NC(=O)c1ccc(Cn2cc([N+](=O)[O-])cn2)o1)c1cccc(NC(=O)c2cccnc2)c1	19%	-14%	-27%	4.1µM*	i
Cc1nn(-c2ccc([N+](=O)[O-])cc2)c2c1C(c1cccc(Br)c1)N1C(=N2)C(=O)Nc2ccccc21 (stereo not given)	-3%	-9%	1.3µM*	1µM*	i
CC(Nc1cc(N2CCOCC2)ccc1[N+](=O)[O-])c1ccccc1 (stereo not given)	1%[2.32 µM]	-14%	u	-13%	-26%
COc1ccc([C@]23Cc4c(ccc5ccccc45)C(O2)C2=C(CC4(CCCCC4)OC2=O)O3)cc1	x	x	10%[5.75 µM]	u	x
CCC(C)(C)n1nnnc1C(c1ccccc1)N1CCN(Cc2ccccc2)CC1 (stereo not given)	20%	-1%	u	u	i
COc1ccc(NC(=O)c2cc(S(=O)(=O)N3CCc4ccccc43)cn2C)c(OC)c1	-14%	-8%	u	0%	10%
O=C(N/N=C/c1c(O)ccc2ccccc12)c1cccnc1	37%	-29%	u	-6%	u
Cc1ccc(CN2CCC(Oc3cccc(C(=O)N(C)CCN(C)C)c3)CC2)cc1C	2%	-11%	9.3µM*	7%	-4%
C=CC1CN2CCC1CC2[C@@H](OC(=O)c1ccc(OC)cc1)c1ccnc2ccccc12 (stereo not given in full)	-24%	-17%	2.9µM*	12%	-28%
Cc1cc(C(C)c2ccccc2)c(O)c(CN2CCOCC2)c1C (stereo not given)	-21%	x	1.9µM*	8%	x
COc1ccc(CCNC(=O)CSc2cc(=O)[nH]c(N)n2)cc1OC	-4%	-25%	4%	12µM*	x
CCOc1ccccc1CNC(=O)Cc1ccc(NC(=O)N2CCCCc3ccccc32)cc1	x	-12%	x	x	i
CCOC(=O)C1CCCN(C(=O)c2cnn(-c3ncc4c(n3)-c3ccccc3CC4)c2C)C1 (stereo not given)	x	5%	x	x	-12%
Cc1[nH]c2ccccc2c1Cc1n[nH]c(=S)n1C	-26%	-5%	15%	5.2µM*	-18%
COc1ccc(N2CCN(C(CNC(=O)c3cccc(OC)c3)c3cccnc3)CC2)cc1 (stereo not given)	x	-12%	x	x	4%
COc1ccc2c(C)c(Cc3ccccc3)c(=O)oc2c1OC	8%	x	12µM*	9%	x
CC1CN(c2cc(-c3ccccc3)c3ccccc3n2)CC(C)O1 (stereo not given)	46%	-18%	x	2.6µM*	-11%
COc1cc(/C=C\C(=O)Nc2cc(=O)n(C)c(=O)n2C)cc(OC)c1OC	12%	-1%	5.2µM*	u	-7%
O=C([O-])c1ccc(-[n+]2c(-c3ccccc3)cc(-c3ccccc3)cc2-c2ccccc2)cc1	-6%	-1%	u	u	i
N#CC1=C(N)Oc2c(ccc3ccccc23)C1c1cccs1 (stereo not given)	83%	u	x	8.3µM*	u
COCCn1c(-c2ccc(Cl)cc2)nc2c(c(=O)c3ccccc3n2C)c1=O	x	x	u	8.3µM*	x
CCOc1ccccc1CNC(=O)C1CCN(c2nc3ccccc3nc2C(F)(F)F)CC1	x	9%	x	x	7%
COc1ccc(S(=O)(=O)N2CCCCCC2)cc1N(C)S(=O)(=O)c1ccc(C)cc1	-14%	u	-19%	10µM*	-15%
NC(N)=N/N=C/c1cn(-c2ccccc2)nc1-c1cccs1	-10%	x	2.6µM*	0.52µM*	x
SMILES	AMA1 RON2 block	VACV Venus inh	Pf growth 48h	Pf growth 96h	Vaccinia mCherry
CCN(C(=O)c1nn(-c2ccc(OC)c(Cl)c2)c(=O)c2c1c1ccccc1n2C)c1cccc(C(F)(F)F)c1	x	5%	x	x	1%
CCCCCC[C@@H](O)C/C=C\CCCCCCCC(=O)O	x	x	-6%	3%	x
NNC(=O)CN1C(c2ccc(Br)cc2)=Nc2ccc(Br)cc2C1c1ccccc1 (stereo not given)	43%	0%	10µM*	u	-7%
Cn1ncc2c(Nc3ccccc3Cl)nc(Nc3ccccc3Cl)nc21	-13%	-5%	7.4µM*	u	-23%
O[C@H]1[C@H]2[C@H](O)CCCN2C[C@H]1O	x	x	-5%	9.5µM*	x
CC(=O)c1c(C(C)=O)c(C)n(-c2nc(-c3ccc(C)c(C)c3)c(C)s2)c1C	-10%	x	12µM*	-18%	x
COCCn1c(SCC(=O)Nc2ccc(C(F)(F)F)cc2)nc2c([nH]c3ccccc32)c1=O	x	7%	x	x	5%
Cc1ccc(C)c(N2CCN(CCCNC(=O)C3COc4ccccc4C3)CC2)c1 (stereo not given)	x	-16%[7.34 µM]	x	x	-20%[7.34 µM]
FC(F)(F)c1ccc2c(c1)nnn2C1CCN(Cc2nnnn2Cc2ccccc2)CC1	7%	-2%	7.4µM*	10µM*	-10%
COc1ccccc1-c1cc(C(=O)N/N=C/c2cccs2)c2ccccc2n1	5%	-2%	x	4.1µM*	u
CCCCN1C(=O)CN(CCc2ccccc2)C(=O)C1c1ccc(OC)cc1 (stereo not given)	-3%	x	u	5.2µM*	x
COc1cc(C2Nc3ccccc3C(=O)N2Cc2ccco2)cc(OC)c1OC (stereo not given)	x	-16%	x	x	-8%
CC(=O)c1ccc(Nc2cc(C)nc3nc(Cc4ccc(Cl)cc4)nn23)cc1	x	-13%	x	x	-15%
CCCn1ccc2c(OCC(=O)NCc3ccccc3Cl)cccc2c1=O	x	-12%	x	x	-20%
CCN1Cc2cccc(C(=O)Nc3ccc(F)cc3)c2C1=O	x	-6%	x	x	-5%
CCOC(=O)C1CCN(S(=O)(=O)c2ccc(N3CCCCS3(=O)=O)cc2)CC1	x	1%	x	x	2%
Nc1ncnc2c1ncn2[C@@H]1O[C@H](COS(=O)(=O)O)[C@@H](O)[C@H]1O	-1%	0%	13µM*	u	-11%
Cc1ccc(-n2ncc3c(NC4CCCCC4)ncnc32)cc1C	x	-5%	x	x	-1%
CCn1c(=O)c2sccc2n2c(CCCC(=O)NC3CCN(Cc4ccccc4)CC3)nnc12	-12%	x	11%	13µM*	x
CC(=O)c1cc(-c2ccccc2)n(CC(=O)NC(C)(C)C)c1C	-2%	-11%	0%	13µM*	1%
COc1ccc(C(CNC(=O)c2cccc(NC(=O)c3cccs3)c2)N2CCCC2)cc1 (stereo not given)	-13%[11.6 µM]	-17%	12µM*	5.9µM*	-11%
O=c1cccc2n1CC1CC2CN(Cc2c(F)cccc2Cl)C1 (stereo not given)	-9%	-12%	-14%	9.3µM*	-16%
CCOCCSc1c(C)cnc2c1c(=O)n(C)c(=O)n2C	x	-6%[7.34 µM]	x	x	-15%[7.34 µM]
